Source: PubChem BioAssay (EPA / NIEHS)
Some structures have more than one record in an assay (separate samples or runs), and their calls can disagree. The source made the active and inactive calls. How the source made its calls: active means hit-call score of the fitted dose curve at least 0.9, where 1 is the maximum; inactive means score below 0.9.

Tests used:
[1] = read-out: Interleukin-1 alpha (IL1a), IL1A (gene 3552); test: BSK_KF3CT_IL1a: BioMAP Diversity Plus: KF3CT Assay for Interleukin-1 alpha (IL1a) Biomarker Activity (AID 2283070); settings: primary human keratinocytes with fibroblasts; actives raise or lower the signal
Outline: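 Human keratinocyte plus foreskin fibroblast primary co-culture, sampled 24 h after chemical dosing. IL-1a measured by ELISA; responses fitted bidirectionally against DMSO baseline (negative control), so gain or loss of signal both count.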

[2] = read-out: TIMP metallopeptidase inhibitor 2 (TIMP2), TIMP2 (gene 7077); test: BSK_KF3CT_TIMP2: BioMAP Diversity Plus: KF3CT Assay for TIMP metallopeptidase inhibitor 2 (TIMP2) Biomarker Activity (AID 2283071); settings: primary human keratinocytes with fibroblasts; actives raise or lower the signal
Outline: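 Keratinocyte–fibroblast co-culture, 24 h exposure; TIMP-2 ELISA, DMSO-normalised bidirectional fit. Parallel SRB (0.1%, TCA-fixed, 560 nm) total-protein staining gauges cytotoxicity.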

[3] = read-out: C-C motif chemokine 2 (Homo sapiens) (UniProt P13500); test: BSK_KF3CT_MCP1: BioMAP Diversity Plus: KF3CT Assay for Monocyte Chemoattractant Protein 1 (MCP1/CCL2) Biomarker Activity (AID 2283073); settings: primary human keratinocytes with fibroblasts; actives raise or lower the signal
Outline: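 Human keratinocyte plus foreskin fibroblast primary co-culture exposed to chemical for 24 h. MCP-1 levels measured by ELISA. Bidirectional curve fitting relative to DMSO negative control as baseline.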

[4] = read-out: Matrix Metallopeptidase 9 (MMP9), MMP9 (gene 4318); test: BSK_KF3CT_MMP9: BioMAP Diversity Plus: KF3CT Assay for Matrix Metallopeptidase 9 (MMP9) Biomarker Activity (AID 2283074); settings: primary human keratinocytes with fibroblasts; actives raise or lower the signal;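 on AC50: MMP9 protein level quantified by ELISA in the co-culture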
Outline: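 Keratinocyte plus foreskin fibroblast human primary skin co-culture was dosed with chemical and MMP-9 was quantified by ELISA 24 h later. Bidirectional curve fitting used DMSO as negative control and activity baseline.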

[5] = read-out: urokinase plasminogen activator (uPA), PLAU (gene 5328); test: BSK_KF3CT_uPA: BioMAP Diversity Plus: KF3CT Assay for urokinase plasminogen activator (uPA) Biomarker Activity (AID 2283075); settings: primary human keratinocytes with fibroblasts; actives raise or lower the signal
Outline: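 Human keratinocyte plus foreskin fibroblast primary co-culture exposed to chemical for 24 h. uPA levels were quantified by ELISA, and activity was fitted bidirectionally against a DMSO negative-control baseline.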

CD40, CD40 (gene 958) [6] = test: BSK_LPS_CD40: BioMAP Diversity Plus: LPS Assay for CD40 Biomarker Activity (AID 2283076); settings: primary human HUVEC with PBMC; actives raise or lower the signal
Outline: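 Primary human umbilical vein endothelial cells co-cultured with peripheral blood mononuclear cells, LPS-stimulated, were dosed with chemical and read 24 h later. CD40 levels were measured by ELISA and fitted bidirectionally against DMSO as negative control and baseline.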

[7] = read-out: E-selectin (Homo sapiens) (UniProt P16581); test: BSK_LPS_Eselectin: BioMAP Diversity Plus: LPS Assay for Eselectin Biomarker Activity (AID 2283077); settings: primary human HUVEC with PBMC; actives raise or lower the signal
Outline: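 Human umbilical vein endothelial cells co-cultured with peripheral blood mononuclear cells under LPS stimulation; E-selectin measured by ELISA 24 h after chemical dosing. Activity fitted bidirectionally against DMSO as negative control and baseline.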

[8] = read-out: Interleukin-8 (IL8), CXCL8 (gene 3576); test: BSK_LPS_IL8: BioMAP Diversity Plus: LPS Assay for Interleukin-8 (IL8) Biomarker Activity (AID 2283078); settings: primary human HUVEC with PBMC; actives raise or lower the signal
Outline: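 Human umbilical vein endothelial cells co-cultured with PBMC were stimulated with LPS; IL-8 levels were measured by ELISA 24 h after chemical dosing. Activity was fitted bidirectionally against DMSO as negative control and baseline.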

[9] = BSK_LPS_SRB: Viability Assessment in the BioMAP Diversity Plus: LPS Assay (AID 2283079); settings: primary human HUVEC with PBMC;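 further: total protein by sulforhodamine B absorbance as a cytotoxicity measure; measured one day after compound addition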
Outline: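 Human umbilical vein endothelial cells co-cultured with PBMC (LPS system) were dosed for 24 h. Total protein was stained with 0.1% sulforhodamine B after 10% TCA fixation, read at 560 nm, and fitted bidirectionally against DMSO baseline.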

[10] = read-out: Interleukin-1 alpha (IL1a), IL1A (gene 3552); test: BSK_LPS_IL1a: BioMAP Diversity Plus: LPS Assay for Interleukin-1 alpha (IL1a) Biomarker Activity (AID 2283080); settings: primary human HUVEC with PBMC; actives raise or lower the signal
Outline: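 Human umbilical vein endothelial cells co-cultured with peripheral blood mononuclear cells were LPS-stimulated and exposed to test chemicals for 24 h. IL-1 alpha was quantified by ELISA, with bidirectional curve fitting against DMSO as the negative control and baseline.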

[11] = read-out: Monocyte Chemoattractant Protein-1 (MCP1), CCL2 (gene 6347); test: BSK_LPS_MCP1: BioMAP Diversity Plus: LPS Assay for Monocyte Chemoattractant Protein-1 (MCP1) Biomarker Activity (AID 2283081); settings: primary human HUVEC with PBMC; actives raise or lower the signal;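 on AC50: secreted MCP-1 protein quantified by ELISA in culture supernatant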
Outline: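 HUVEC plus PBMC co-culture (human primary cells, LPS system) exposed to test chemical for 24 h; MCP-1 measured by ELISA. Bidirectional curve fitting against DMSO baseline; parallel SRB total-protein staining flags overt cytotoxicity.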

[12] = BSK_LPS_PGE2: BioMAP Diversity Plus: LPS Assay for Prostaglandin E2 (PGE2) Biomarker Activity (AID 2283082); settings: primary human HUVEC with PBMC; actives raise or lower the signal;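 on AC50: secreted prostaglandin E2 measured by ELISA in LPS-stimulated co-culture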
Outline: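 Endpoint derived from bidirectional curve fitting versus DMSO of ELISA-measured PGE2 in LPS-stimulated human primary vascular co-culture (HUVEC with PBMC) harvested at 24 h.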

[13] = read-out: Macrophage colony-stimulating factor (MCSF), CSF1 (gene 1435); test: BSK_LPS_MCSF: BioMAP Diversity Plus: LPS Assay for Macrophage colony-stimulating factor (MCSF) Biomarker Activity (AID 2283083); settings: primary human HUVEC with PBMC; actives raise or lower the signal
Outline: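 Human umbilical vein endothelial cells co-cultured with peripheral blood mononuclear cells were exposed to compound for 24 h. M-CSF levels were measured by ELISA, and bidirectional curve fitting used DMSO as the negative control and baseline.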

[14] = read-out: Tissue Factor, F3 (gene 2152); test: BSK_LPS_TissueFactor: BioMAP Diversity Plus: LPS Assay for Tissue Factor Biomarker Activity (AID 2283084); settings: primary human HUVEC with PBMC; actives raise or lower the signal
Outline: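 Human umbilical vein endothelial cells co-cultured with peripheral blood mononuclear cells were dosed and stimulated with LPS. Cell-surface CD142 was quantified by ELISA at 24 h. Activity was fitted bidirectionally against DMSO baseline.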

[15] = read-out: Tumor necrosis factor (Homo sapiens) (UniProt P01375); test: BSK_LPS_TNFa: BioMAP Diversity Plus: LPS Assay for Tumour Necrosis Factor alpha (TNFa) Biomarker Activity (AID 2283085); settings: primary human HUVEC with PBMC; actives raise or lower the signal;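 on AC50: TNFa protein level quantified by ELISA in the co-culture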
Outline: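 Primary human vascular co-culture of HUVEC and PBMC; TNFa ELISA 24 h after treatment, analysed as increase or decrease relative to DMSO control.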

[16] = read-out: Vascular cell adhesion molecule 1 (VCAM1), VCAM1 (gene 7412); test: BSK_LPS_VCAM1: BioMAP Diversity Plus: LPS Assay for Vascular cell adhesion molecule 1 (VCAM1) Biomarker Activity (AID 2283086); settings: primary human HUVEC with PBMC; actives raise or lower the signal
Outline: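 Primary human vascular co-culture (umbilical vein endothelium plus PBMC) stimulated with LPS received chemical; 24 h later VCAM-1 was read by ELISA. Overt cytotoxicity was assessed by sulforhodamine B staining of parallel cultures at the same time point.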

CD38, CD38 (gene 952) = test: BSK_SAg_CD38: BioMAP Diversity Plus: SAg Assay for CD38 Biomarker Activity (AID 2283087); settings: primary human HUVEC with PBMC; actives raise or lower the signal
Outline: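 Fluorescence ELISA of cell-surface CD38 served as the read-out, with either increase or decrease fitted against DMSO controls. Cells were a human umbilical vein endothelium plus PBMC co-culture under SEB/TSST-1 stimulation, measured 24 h after dosing.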

CD40, CD40 (gene 958) [17] = test: BSK_SAg_CD40: BioMAP Diversity Plus: SAg Assay for CD40 Biomarker Activity (AID 2283088); settings: primary human HUVEC with PBMC; actives raise or lower the signal
Outline: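 Human umbilical vein endothelial cells co-cultured with PBMC; CD40 levels measured by ELISA with fluorescence read-out 24 h after chemical dosing. Gain or loss of signal fitted bidirectionally against DMSO baseline.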

CD69, CD69 (gene 969) = test: BSK_SAg_CD69: BioMAP Diversity Plus: SAg Assay for CD69 Biomarker Activity (AID 2283089); settings: primary human HUVEC with PBMC; actives raise or lower the signal;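 on AC50: cell surface CD69 protein quantified by ELISA with fluorescence detection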
Outline: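 ELISA, fluorescence read-out: CD69 on human umbilical vein endothelial cell + PBMC co-culture, 24 h post-dosing. Gain or loss of signal fitted bidirectionally against DMSO baseline.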

[18] = read-out: Transforming growth factor beta 1 (TGFb1), TGFB1 (gene 7040); test: BSK_KF3CT_TGFb1: BioMAP Diversity Plus: KF3CT Assay for Transforming growth factor beta 1 (TGFb1) Biomarker Activity (AID 2283072); settings: primary human keratinocytes with fibroblasts; actives raise or lower the signal
Outline: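 Signal changes in either direction, relative to DMSO, define activity here. TGF-b1 is read by ELISA from a human keratinocyte-fibroblast co-culture 24 h post-dose.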

Measured: AC50

Sequence of Tumor necrosis factor (Homo sapiens) (P01375 whole entry, looked up): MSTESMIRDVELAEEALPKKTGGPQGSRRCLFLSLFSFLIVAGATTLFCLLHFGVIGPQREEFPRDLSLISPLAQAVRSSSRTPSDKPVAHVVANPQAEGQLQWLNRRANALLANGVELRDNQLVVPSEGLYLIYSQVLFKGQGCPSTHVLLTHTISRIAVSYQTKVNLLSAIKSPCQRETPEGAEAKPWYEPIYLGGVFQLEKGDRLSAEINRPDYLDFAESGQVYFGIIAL
Sequence of E-selectin (Homo sapiens) (P16581 whole entry, looked up): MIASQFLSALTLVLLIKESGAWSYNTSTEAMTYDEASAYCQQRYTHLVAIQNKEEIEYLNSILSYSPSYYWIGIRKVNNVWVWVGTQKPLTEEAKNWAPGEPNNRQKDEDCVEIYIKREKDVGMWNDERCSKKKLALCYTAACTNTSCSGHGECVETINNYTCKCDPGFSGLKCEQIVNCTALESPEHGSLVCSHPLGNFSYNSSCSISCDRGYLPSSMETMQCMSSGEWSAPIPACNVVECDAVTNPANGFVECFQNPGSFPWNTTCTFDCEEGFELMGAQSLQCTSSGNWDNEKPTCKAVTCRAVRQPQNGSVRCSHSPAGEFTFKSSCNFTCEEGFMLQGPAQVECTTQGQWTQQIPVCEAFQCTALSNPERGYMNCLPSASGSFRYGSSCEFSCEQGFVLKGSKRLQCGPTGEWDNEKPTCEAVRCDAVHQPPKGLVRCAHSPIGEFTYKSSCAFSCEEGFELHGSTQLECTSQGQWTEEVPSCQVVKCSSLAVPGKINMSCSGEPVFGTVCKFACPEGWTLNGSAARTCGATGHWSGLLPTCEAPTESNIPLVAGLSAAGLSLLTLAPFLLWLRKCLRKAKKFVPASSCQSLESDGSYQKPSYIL

CCCCOC(=O)c1ccccc1C(=O)OCCCC
inactive: [1] | [2] | [3] | [4] | [5] | CD40, CD40 (gene 958) [6] | [7] | [8] | [9] | [10] | [11] | [12] | [13] | [14] | [15] | [16] | CD38, CD38 (gene 952) | CD40, CD40 (gene 958) [17] | CD69, CD69 (gene 969)
active: [8] 25.3 µM | [9] 9.66 µM | CD40, CD40 (gene 958) [17] 15.4 µM

CCc1nn(C)c(C(=O)NCc2ccc(C(C)(C)C)cc2)c1Cl
inactive: [18]
active: [1] 29.5 µM | [2] 27.7 µM | [3] 27.1 µM | [4] 30.6 µM | [5] 35.4 µM | CD40, CD40 (gene 958) [6] 24.3 µM | [7] 20 µM | [8] 20 µM | [9] 30 µM | [10] 33 µM | [11] 29.4 µM | [12] 3.97 µM | [13] 13.4 µM | [14] 20 µM | [15] 20.8 µM | [16] 19.4 µM | CD38, CD38 (gene 952) 15.8 µM | CD40, CD40 (gene 958) [17] 7.68 µM | CD69, CD69 (gene 969) 3.99 µM

CCOC(=O)C(Cl)Cc1cc(-n2nc(C)n(C(F)F)c2=O)c(F)cc1Cl (stereo not drawn)
inactive: [1] | [2] | [18] | [3] | [4] | [5] | CD40, CD40 (gene 958) [6] | [7] | [8] | [9] | [10] | [11] | [12] | [13] | [14] | [15] | [16] | CD38, CD38 (gene 952) | CD40, CD40 (gene 958) [17] | CD69, CD69 (gene 969)

O=C(O)c1nc(Cl)ccc1Cl
inactive: [1] | [2] | [18] | [3] | [4] | [5] | CD40, CD40 (gene 958) [6] | [7] | [8] | [9] | [10] | [11] | [12] | [13] | [14] | [15] | [16] | CD38, CD38 (gene 952) | CD40, CD40 (gene 958) [17] | CD69, CD69 (gene 969)
active: [1] 0.148 µM
